According to PubChem BioAssay AID488852 (National Center for Advancing Translational Sciences (NCATS), 2010):
The source made the active and inactive calls. The call rests on the fitted dose curve; in most records, active means well fitted curve in the direction sought with a large enough effect; inconclusive means small, poorly fitted or top-dose-only effect, or another doubt; inactive means no such curve, though single readings can be large or run the other way.

Target: Lysosomal acid glucosylceramidase (Homo sapiens) (UniProt P04062)
Sequence (P04062 whole entry N409S): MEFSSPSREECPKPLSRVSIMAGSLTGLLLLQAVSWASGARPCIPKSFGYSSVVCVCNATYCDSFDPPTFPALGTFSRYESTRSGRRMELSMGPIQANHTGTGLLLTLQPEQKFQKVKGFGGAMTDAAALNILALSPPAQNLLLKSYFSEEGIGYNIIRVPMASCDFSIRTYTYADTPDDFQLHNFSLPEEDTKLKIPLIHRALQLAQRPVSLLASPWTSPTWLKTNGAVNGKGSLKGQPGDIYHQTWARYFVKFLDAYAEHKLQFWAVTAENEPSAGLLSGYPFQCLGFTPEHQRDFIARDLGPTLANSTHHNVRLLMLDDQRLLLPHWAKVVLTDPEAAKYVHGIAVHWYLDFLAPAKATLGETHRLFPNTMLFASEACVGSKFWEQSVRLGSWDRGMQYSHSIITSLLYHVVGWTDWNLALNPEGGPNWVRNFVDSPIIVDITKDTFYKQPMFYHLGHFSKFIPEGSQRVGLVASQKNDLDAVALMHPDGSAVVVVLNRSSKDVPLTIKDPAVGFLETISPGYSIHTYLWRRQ
Assay: qHTS Assay for Inhibitors and Activators of N370S glucocerebrosidase as a Potential Chaperone Treatment of Gaucher Disease: Activity in N370S Spleen Homogenate Confirmation Using Alternate Substrate for Probe SAR
Conditions: N370S patient spleen homogenate, resorufin-glucoside fluorescence; series mostly up to 57.5 µM; activity change, negative = inhibition: at the top concentration
Description: NIH Chemical Genomics Center [NCGC] NIH Molecular Libraries Probe Production Centers Network [MLPCN] MLPCN Grant: MH086442-01 Assay Submitter (PI): Wei Zheng Glucocerebrosidase (GC) catalyzes the hydrolysis of beta-glucocerebroside to glucose and ceramide in lysosomes. Mutations in the glucocerebrosidase gene result in Gaucher disease, an autosomal recessive lysosomal storage disorder. Many of the mutations encountered in patients with Gaucher disease are missense alterations that may cause misfolding, decreased stability and/or mistrafficking of this lysosomal protein. […] These inhibitors include iminosugar analogs and three non-iminosugar inhibitors identified from a previous HTS of 62,000 compounds with the wild type recombinant enzyme. However, the enhancement of enzyme activity by the chaperone action of an enzyme inhibitor must be balanced against the direct inhibition of the enzyme. An enzyme activator could also function as a chaperone by binding to the enzyme and helping to correct its misfolding and mistrafficking. While activators for GC have not yet been identified, they may have better therapeutic potential than inhibitors. Therefore the discovery and development of chemical activators may provide a new strategy for the chaperone therapy. We have optimized a new assay using N370S mutant GC derived from the spleen of a Gaucher patient. […] In addition, the MLPCN compound library has expanded, which increases the chance of finding new and better probes. This confirmation assay tests for compound activity in spleen homogenate from a patient homozygous for the N370S mutation using an alternate resorufin-based substrate.
NCGC Assay Protocol Summary: This is a fluorogenic enzyme assay with resorufin-beta-D-glucopyranoside as the substrate and mutant N370S glucocerebrosidase from human spleen homogenate as the enzyme preparation. Upon the hydrolysis of this fluorogenic substrate, the resulting product, […] which can be detected by a standard fluorescence plate reader. Data were normalized to the controls for basal activity (without enzyme) and 100% activity (with enzyme). The AC50 values were determined from concentration-response data modeled with the standard Hill equation. Assay buffer: 50 mM citric acid (titrated with potassium phosphate to pH 5.0), 100 mM potassium chloride, 10 mM sodium chloride, 1 mM magnesium chloride, 0.01% Tween-20. 1536-well assay protocol: (1) Add 2 ul/well of spleen homogenate (27 ug final) (2) Add 23 nL compounds in DMSO solution. The final titration was 0.5 nM to 58 uM. (3) Add 2 ul of substrate (1 mM final) (4) Incubate at 37C for 40 min. (5) Add 2 ul stop solution (1M NaOH and 1M Glycine mixture, pH 10) (6) Detect the assay plate in a ViewLux plate reader (PerkinElmer) with Ex=365 nm and Em=440nm. Keywords: Glucocerebrosidase, beta-glucosidase, Gaucher Disease, pharmacological chaperone, chaperone therapy, high throughput screening, glucocerebrosidase inhibitor, MLSMR, MLSCN, NIH Roadmap, qHTS and NCGC

Activity change, negative = inhibition, inactive:
Cc1cc(C)n2ncc(C(=O)Nc3ccc(Br)cc3)c2n1 16.8%
Cc1cc(C)n2ncc(C(=O)Nc3ccc4c(c3)OCCO4)c2n1 0.0219%
Cc1cccc(NC(=O)c2cnn3c(C)cc(C)nc23)c1 -0.21%
Cc1cc(C)n2ncc(C(=O)NCC(C)C)c2n1 -0.211%
Cc1cc(C)n2ncc(C(=O)NC(C)C)c2n1 -22.2%
CNC(=O)c1cnn2c(C)cc(C)nc12 -0.211%
Cc1cc(C)n2ncc(C(=O)Nc3ccncc3)c2n1 0.0344%
C#Cc1ccc(NC(=O)c2cnn3c(C)cc(C)nc23)cc1 20.9%
CCc1ccc(NC(=O)c2cnn3c(C)cc(C)nc23)cc1 -0.211%
Cc1ccc(NC(=O)c2cnn3c(C)cc(C)nc23)c(C)c1 -0.21%
Cc1cc(C)n2ncc(C(=O)Nc3ccc(C#N)cc3)c2n1 -24.2%
O=C(Nc1cnn(Cc2ccc(F)cc2)c1)c1cnn2c(C(F)F)cc(-c3ccccc3)nc12 0.0344%
Cc1cc(C)n2ncc(C(=O)Nc3ccc(C)c(C)c3)c2n1 0.0219%
Cc1cc(C)n2ncc(C(=O)Nc3ccc(C(C)(C)C)cc3)c2n1 -0.21%
Cc1cc(C)n2ncc(C(=O)Nc3ccccc3C)c2n1 -15.4%
Cc1cc(C)n2ncc(C(=O)NCc3ccco3)c2n1 0.0344%
Cc1cc(C)n2ncc(C(=O)Nc3cccc(C(F)(F)F)c3)c2n1 0.0219%
Cc1cc(C)n2ncc(C(=O)Nc3ccccc3)c2n1 -18.7%
Cc1ccc(NC(=O)c2cnn3c(C)cc(C)nc23)cc1 -0.21%
CC(=O)Nc1ccc(NC(=O)c2cnn3c(C)cc(C)nc23)cc1 -24.9%
Cc1cc(C)n2ncc(C(=O)Nc3ccc4c(c3)CCC4)c2n1 -0.211%
COc1ccc(NC(=O)c2cnn3c(C)cc(C)nc23)cc1Cl -14.1%
Cc1cc(C)n2ncc(C(=O)N3CCCC3)c2n1 -0.211%
Cc1cc(C)n2ncc(C(=O)NCc3ccccc3)c2n1 -24.6%
CC(=O)c1cccc(NC(=O)c2cnn3c(C)cc(C)nc23)c1 17.3%
COc1cc(NC(=O)c2cnn3c(C)cc(C)nc23)cc(OC)c1OC 0.0219%
Cc1cc(C)n2ncc(C(=O)Nc3cccc(C#N)c3)c2n1 -0.211% [at 19 µM]
COc1ccc(NC(=O)c2cnn3c(C)cc(C)nc23)cc1 -0.21%
CC(=O)Nc1ccccc1NC(=O)c1cnn2c(C)cc(C)nc12 -23.8%
COc1ccc(NC(=O)c2cnn3c(C)cc(C)nc23)cc1OC 0.0219%
Cc1cc(C)n2ncc(C(=O)Nc3ccc(S(C)(=O)=O)cc3)c2n1 0.0344%
Cc1cc(C)n2ncc(C(=O)Nc3ccc(C(F)(F)F)cc3)c2n1 23.7%
CC(=O)c1ccc(NC(=O)c2cnn3c(C)cc(C)nc23)cc1 0.0219%
Cc1cc(C)n2ncc(C(=O)Nc3ccc4c(c3)OCO4)c2n1 0.0219%
Cc1cc(C)n2ncc(C(=O)NC3CCCCC3)c2n1 -0.211%
COc1ccc(NC(=O)c2cnn3c(C)cc(C)nc23)cc1F 22.7%

outcome, inactive:
Cc1cc(C)n2ncc(C(=O)NC3CCC(C(C)(C)C)CC3)c2n1 (configuration not stated)
